Molecules are shown by their SMILES. Activity calls are given as the source filed them. No stated cut-off is given here; in the data, active means fold change permeability below about 0.7 or above about 1.3; inactive means in between.

The experiment is described as follows: modulators of brain endothelial barrier permeability, primary screen, cell-based, FITC-avidin fluorescence, HTS (AID 1963498). Further: test concentration not given here. The conditions noted are these: actives lie on both sides.
On to `Oc1ccc(-c2nc(-c3ccc(F)cc3)c(-c3ccncc3)[nH]2)cc1`, for which the fold change permeability was 1.1 (inactive).

Take `CC(C)Cc1ccc([C@H](C)C(=O)O)cc1`: the fold change permeability is 2.3 (active).

Consider `Oc1ccccc1-c1cc(-c2ccccc2F)[nH]n1`, for which the fold change permeability was 1 (inactive).

For `NC(N)=NC(N)=Nc1cccc(Cl)c1`, the fold change permeability was 1.2 (inactive).

For `Nc1ccc(CCNc2ncnc3c2ncn3C2OC(CO)C(O)C2O)cc1` (stereo unspecified), the fold change permeability is 1 (inactive).

As for `CN(C)CCCN1c2ccccc2Sc2ccc(C(F)(F)F)cc21`, the fold change permeability is 1.2 (inactive).

For `COc1ccc(S(=O)(=O)Nc2nc(-c3cccc([N+](=O)[O-])c3)cs2)cc1OC`, the fold change permeability is 0.9 (inactive).

As to `NC(=O)NO`, the fold change permeability was 1.1 (inactive).

For `COc1cc(CC(=O)O)ccc1O`, the fold change permeability is 1.1 (inactive).

For `NC(N)=S`, the fold change permeability was 1.3 (active).

Take `Cc1nc(N=Nc2ccc(S(=O)(=O)O)cc2S(=O)(=O)O)c(COP(=O)(O)O)c(C=O)c1O`: the fold change permeability is 0.9 (inactive).

For `COc1cc2c(cc1OC)C1CC(=O)C(CC(C)C)CN1CC2` (stereo unspecified), the fold change permeability was 0.7 (active).

On to `CC(=O)OCC(CCn1cnc2cnc(N)nc21)COC(C)=O`, for which the fold change permeability is 0.9 (inactive).

As for `CC(C)(N)C(=O)N[C@H](COCc1ccccc1)C(=O)N1CCC2(CC1)CN(S(C)(=O)=O)c1ccccc12`, the fold change permeability is 1.8 (active).

Regarding `CC(=O)O[C@]1(C(C)=O)CC[C@H]2[C@@H]3C=C(Cl)C4=CC(=O)[C@@H]5C[C@@H]5[C@]4(C)[C@H]3CC[C@@]21C`, the fold change permeability is 1 (inactive).

Turning to `NCCS(=O)O`, the fold change permeability was 1 (inactive).

`C[C@H]1CC(=O)Nc2cc(C(=O)NCCC3CC3)ccc2N1C(=O)N1CC2CC2C1` (stereo partly specified): the fold change permeability is 1.1 (inactive).

On to `CC(=O)[C@@]1(O)CC[C@H]2[C@@H]3CCC4=CC(=O)CC[C@]4(C)[C@H]3CC[C@@]21C`, for which the fold change permeability was 1 (inactive).

As to `O=C(C1CCCCC1)N1CC(=O)N2CCc3ccccc3C2C1` (stereo unspecified), the fold change permeability was 1.2 (inactive).

As for `c1ccc([C@H]2CN3CCSC3=N2)cc1`, the fold change permeability was 1.5 (active).

`CC(=O)Nc1ccc(C(=O)Nc2ccc(F)cc2N)cc1`: the fold change permeability was 0.8 (inactive).

For the origin of these results see PubChem BioAssay.
